IP6K1 inhibitor – inhibitors of human IP6K1; IP6K1 kinase, ADP-Glo luminescence, 2 h; active compounds read low; activity change, % (series mostly up to about 58 µM); hit rate 0.81% among 140,000; AID 1645851; in the data active = activity change below about -25%
Target sequence (Q92551 whole entry, looked up): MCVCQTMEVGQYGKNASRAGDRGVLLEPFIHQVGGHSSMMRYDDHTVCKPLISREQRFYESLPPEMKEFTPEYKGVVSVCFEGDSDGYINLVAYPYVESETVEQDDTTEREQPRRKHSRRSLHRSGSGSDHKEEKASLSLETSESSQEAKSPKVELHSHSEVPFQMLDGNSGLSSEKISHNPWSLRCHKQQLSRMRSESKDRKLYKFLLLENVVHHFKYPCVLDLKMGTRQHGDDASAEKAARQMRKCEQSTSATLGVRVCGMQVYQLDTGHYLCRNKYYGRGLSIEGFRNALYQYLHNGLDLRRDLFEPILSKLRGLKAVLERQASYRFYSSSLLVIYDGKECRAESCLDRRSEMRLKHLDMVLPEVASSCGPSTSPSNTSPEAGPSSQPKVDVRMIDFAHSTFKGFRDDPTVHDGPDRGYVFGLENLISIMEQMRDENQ
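ADP-Glo luminescence measures ADP made by human IP6K1 during a 2 h RT reaction with ATP/IP6 (mix at 1.3 mM/130 uM); top library doses 57.5 and 19.1 uM final.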
SNCA expr inh – reduces expression of the alpha-synuclein gene; hit rate 0.17% among 140,000; AID 1671194; HEK-293 SNCA-luciferase knock-in, luminescence, 24 h; Potency, µM (doses to about 57.2 µM), actives largely listed as inhibitors; note: nearly all actives have a fitted effect of over 45% in size
SNCA viab count – cell viability loss counter-screen | HEK-293-SNCA-luc viability, GF-AFC fluorescence, 24 h | Potency, µM (titrated, usually from 57.1 µM), hits mostly cytotoxic | hit rate 0.12% among 150,000 | AID 1671193; note: nearly all actives have a fitted effect of over 30% in size
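Cytotoxicity counterscreen: after 24 h compound treatment of genome-edited SNCA-luciferase HEK-293 cells, live-cell protease substrate GF-AFC read by fluorescence after 30 min; activity scaled between DMSO (0%) and medium-only (-100%), curves Hill-fitted.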
KDM5B inh – KDM5B demethylase inhibition. Q9UGL1. KDM5B demethylase, FDH-coupled NADH fluorescence (FDH is formaldehyde dehydrogenase). Potency, µM (highest dose often 57.7 µM), actives largely listed as inhibitors. hit rate 2.6% among 220,000; note: nearly all actives have a fitted effect of over 70% in size
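Inhibition is measured as reduced NADH fluorescence generation from FDH coupling to formaldehyde release. Truncated KDM5BΔAP at 200 nM final acts on H3K4me3 peptide (12.5 µM in substrate mix) in pH 7.5 HEPES buffer with Tween-20, 30 min, room temperature.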
IP6K1 inh cnf – confirmation of human IP6K1 inhibitors; Potency, µM (top dose mostly 49 µM), usual class: inhibitors; shares compounds with IP6K1 inhibitor; recombinant IP6K1 kinase, ADP-Glo luminescence, 2 h; hit rate 13% among 1,200; AID 1645852; note: nearly all actives have a fitted effect of over 65% in size
Of the large screens only hits and unclear results are named; the others gave an inactive call (follow-up assays come after a bar, where shown). Sampled rows, rich in hits. Any-hit rate of the full collection: about 2.8%. Unless noted, calls come from the whole dose curve; as a rule, active = well fitted curve in the direction sought with a large enough effect; inconclusive = small, poorly fitted or top-dose-only effect, or another doubt; inactive = no such curve, though single readings can be large; an effect the other way counts as inactive or inconclusive.

Cn1nnnc1SCCNCc1cc(Br)ccc1OCc1ccccc1Cl	IP6K1 inhibitor -41, SNCA expr inh inconclusive, SNCA viab count inconclusive | IP6K1 inh cnf inactive
CNC(=O)c1ccc(NC(=O)c2nsc3ccccc23)cc1	IP6K1 inhibitor -27 | IP6K1 inh cnf inconclusive
COc1cccc(-c2cn3c(n2)N(C(=O)Cc2ccsc2)CCC3)c1	none
COc1cc(Cl)ccc1C(=O)N[C@@H]1CN(c2ccncn2)C[C@H]1CN(C)C	none
O=C(O)c1csc(Br)c1	none (no result: IP6K1 inhibitor, SNCA expr inh, SNCA viab count)
CCOc1ccccc1NC(=O)n1ncc2cc(Cl)ccc21	IP6K1 inhibitor -37 | IP6K1 inh cnf inactive
COc1cncc(Nc2cnc3ccc(-c4ccccc4)nn23)c1	IP6K1 inhibitor -36, KDM5B inh inconclusive | IP6K1 inh cnf inconclusive
COc1ccccc1NS(=O)(=O)c1cc(-c2c(C)nn3c2NC(=O)CCC3=O)ccc1C	none (no result: IP6K1 inhibitor, SNCA expr inh, SNCA viab count)
COc1ccc(OC)c([C@@H]2Nc3ccc(C(=O)O)cc3[C@@H]3C=CC[C@@H]32)c1	IP6K1 inhibitor -27, KDM5B inh inconclusive | IP6K1 inh cnf inconclusive
COC1CCCN(c2cc(-c3cccnc3)nc3c(C)noc23)C1 (configuration not stated)	none
CCn1c(=O)cc(OCC(=O)Nc2ccc(C)c(F)c2)c2ccccc21	none
COc1cccc(Cn2c(C)c(CNCc3ccccc3Cl)c(C(=O)O)c2C)c1	IP6K1 inhibitor -27 | IP6K1 inh cnf inactive
Cc1cnc(Nc2ccc(N3CCN(C)CC3)cc2)nc1Nc1cccc(S(=O)(=O)NC(C)(C)C)c1	SNCA viab count inconclusive (no result: IP6K1 inhibitor, KDM5B inh)
Cc1nnc(NC(=O)c2nc(S(=O)(=O)Cc3ccccc3)ncc2Cl)s1	IP6K1 inhibitor -35, SNCA expr inh inconclusive, SNCA viab count inconclusive, KDM5B inh inconclusive | IP6K1 inh cnf inactive
Cc1cc(Nc2nc(NC(C)c3ncc(F)cn3)ncc2Cl)n[nH]1 (configuration not stated)	none (no result: SNCA expr inh, KDM5B inh) | IP6K1 inh cnf inactive
O=C(NCCO)c1cccc(-c2cc(Nc3ccc(OC(F)(F)F)cc3)ncn2)c1	none (no result: SNCA expr inh, KDM5B inh)
COc1ccc(-c2nnc(C3CCN(C(=O)c4ccccc4F)CC3)o2)cc1	IP6K1 inhibitor -29, SNCA expr inh inconclusive, SNCA viab count inconclusive, KDM5B inh inconclusive | IP6K1 inh cnf inconclusive
Cc1nc(C(=O)N2CCCC(c3nnc(Cn4ccnc4)n3C)C2)cs1 (configuration not stated)	none
CCc1cc(N2CCC(Oc3ccccc3OC)(C(=O)O)CC2)nc(C)n1	IP6K1 inhibitor -32 | IP6K1 inh cnf inactive
CC(=O)c1ccc(NC(=O)CSc2nnc(N)s2)cc1	IP6K1 inhibitor -31 | IP6K1 inh cnf inactive
O=C(NCc1cccc(F)c1)C1CCCN(c2nc3ncccc3o2)C1 (configuration not stated)	none
FC(F)(F)c1ccccc1-c1nc(NCc2cccs2)c2ccccc2n1	none (no result: IP6K1 inhibitor, KDM5B inh) | IP6K1 inh cnf inactive
Cc1ccc(NC(=O)C(NS(=O)(=O)c2ccc3c(c2)CCC(=O)N3)c2ccccc2)cc1C (configuration not stated)	IP6K1 inhibitor -32, KDM5B inh inconclusive | IP6K1 inh cnf inactive
Cc1cc(C)cc(Nc2ncnc3c2nc2n3CCCC2)c1	IP6K1 inhibitor -32, KDM5B inh inconclusive | IP6K1 inh cnf inactive
CCN1CCN(c2ccc(C(=O)OC)cc2NC(=O)COc2ccccc2)CC1	none (no result: IP6K1 inhibitor, SNCA expr inh, SNCA viab count)
Cc1noc(C(C)N2CCN(C(=O)C(c3ccccc3)c3ccccc3)CC2)n1 (configuration not stated)	none (no result: IP6K1 inhibitor, SNCA expr inh, SNCA viab count)
O=C(NCc1cccc(Cl)c1)c1cc2c(s1)-c1ccccc1OC2	IP6K1 inhibitor -26, KDM5B inh inconclusive | IP6K1 inh cnf inactive
O=C1CC(c2ccccc2)N(C(=O)CNC(=O)Nc2ccccc2F)CCCCCN1 (configuration not stated)	none
CN(C)C(=O)c1cc(-c2ccc(Cl)cc2)cn1C	IP6K1 inhibitor -33 | IP6K1 inh cnf inconclusive
Cc1ccc(NC(=O)c2cnn3c(C(F)F)cc(-c4ccccc4)nc23)c(C)c1	IP6K1 inhibitor -50 | IP6K1 inh cnf inactive
Cc1ccc(S(=O)(=O)Nc2cccc(-c3cn4cccc(C)c4n3)c2)cc1	IP6K1 inhibitor -26 | IP6K1 inh cnf inactive
COc1ccc(-c2cc(N3CCCC(NC(=O)c4cccc(NC(C)=O)c4)C3)n[nH]2)cc1 (configuration not stated)	none
Cc1noc(C)c1-c1cc2c(cc(C)n2C)c(-c2cccc(O)c2)n1	KDM5B inh inconclusive

Screens (PubChem BioAssay)
